# Source: PubChem (ICCB-Longwood Screening Facility, Harvard Medical School)
# The sample as a whole holds a higher share of hits than the screen did.
# VACV E9 pol inh = blocks vaccinia virus processive DNA synthesis | normalized absorbance, % (no concentration beside the values) | actives 0.94% (n = 46,000) | AID 493162 | in vitro processive DNA synthesis, absorbance read-out; hits give low values; in the data active = normalized absorbance mostly below about 85%, no sharp cut-off; inactive = mostly above about 86%
# * marks the source's active call; other numbers are inactive results.
SMILES,VACV E9 pol inh
CCOC(=O)c1cccc2c1-c1ccccc1/C2=N/O,94
O=C(NCC1CCCO1)Nc1ccc(Cl)cc1 (configuration not stated),80
Cc1onc(C(=O)N(C)C)c1-c1ccnc(=S)[nH]1,88*
CN(C)/C=C/C(=O)c1ccc2c(c1)CCO2,98
CCCN(CCC)c1ccc(/C=N/n2cnnc2)cc1,101
O=C(Cn1nnc(-c2cccc(C(F)(F)F)c2)n1)NCc1ccc(Cl)cc1,98
Cn1c2ccccc2c2c3c(c4c5ccccc5n(CCC#N)c4c21)CNC3=O,98
Cc1nc2ccccc2c2oc(C(=O)NCCN(C)C3CCCCC3)cc12,46*
CC(=O)Nc1ccc(-n2c(C)ccc2C)c(C(=O)O)c1,49*
CCCCC(CC)CN=C(N)NC(N)=NCCCCCCN=C(N)NC(N)=NCC(CC)CCCC (configuration not stated),27*
O=C1C(=O)N(CCCn2ccnc2)C(c2ccc(Cl)cc2)/C1=C(\O)c1ccc(F)cc1 (configuration not stated),110
CCN(CC)CCOc1ccc(/C(C)=N\O)cc1,100
CCn1c(=O)c2cc(C(=O)NCC3CCCO3)sc2c2ccccc21 (configuration not stated),105
CCN(CC)S(=O)(=O)c1ccc(-c2nc3ccccc3s2)cc1,99
COc1ccccc1CNCC(O)Cn1c2ccccc2c2ccccc21 (configuration not stated),112
C=CCC1C(=S)SC(C(=O)OCC)=C1NC(=O)c1cccs1 (configuration not stated),100
COc1ccc(-c2ccnc(SCC(=O)c3ccc(Cl)cc3)n2)cc1,99
COC(=O)c1noc(C)c1C(=O)/C=C/N(C)C,40*
COc1ccc2c(c1)sc(=NC(=O)CSCC(=O)Nc1nc(-c3ccccc3)cs1)n2C,93
C(=NCc1cccnc1)c1ccc2c(c1)OCO2,106
Cn1c(=O)cc(OCCCC(=O)N2CCCCCC2)c2ccccc21,104
COc1ccccc1NC(=O)Cn1cccc1,104
OC1(C(F)(F)F)CSC(Cc2ccccc2)=N1 (configuration not stated),95
CCCCN1CCc2c1nc1ccc(Br)cc1c2N,87*
O=C1Nc2ccccc2/C1=C/C(=O)c1ccccc1,100
SMILES,VACV E9 pol inh
O=S(=O)(NCCN1CCCC1)c1cc2ccccc2s1,112
Clc1ccc2nc(-c3cccs3)cn2c1,92
O=C(O)c1cc2ccc(Br)cc2o1,126
O=C(O)CN1C(=O)/C(=C/c2ccccc2)SC1=S,90
Cc1cccc(NC(=O)C(C)C)c1,96
CCOC(=O)N1CCN(c2cc(NCCC(=O)O)c3c4c(onc24)-c2ccccc2C3=O)CC1,70*
Cc1ccc(-c2nnc(SCC(=O)NC3CCCCC3)o2)cc1,88
CN(C)C=NC(=O)c1ccc(-c2cccs2)s1,80*
CCn1c(C2CC(=O)N(c3ccccc3)C2)nc2ccccc21 (configuration not stated),107
Cc1nnc(Sc2cc(C(=O)NCCCN3CC(C)CC(C)C3)c3ccccc3n2)s1 (configuration not stated),69*
COC(=O)[C@@H](N)CCCN=C(N)N[N+](=O)[O-],100
CCn1c2ccccc2c2cc(C=Nc3cccc(C#N)c3)ccc21,77*
O=C(CSc1nc2ccccc2o1)NCCc1ccccc1,105
CC1(C)Cc2ccccc2/C(=C/C(=O)Nc2ccccc2)N1,86*
O=C(CNC(=S)N(Cc1ccccc1)Cc1cccs1)NC1CCCCC1,77*
CCOC(=O)C(C)n1nc(C)c2sc3ccccc3c2c1=O (configuration not stated),92
CC(=O)Nc1ccc(N=Cc2ccc(OC(=O)c3cccnc3)cc2)cc1,100
COCc1cc(C)nc2sc3c(c12)NC(c1ccccc1)NC3=O (configuration not stated),100
O=C(O)c1ccccc1NS(=O)(=O)/C=C/c1ccccc1,95
O=C(NCCCN1CCCC1)c1csc2c1CCCCC2,98
CC(=S)/C=C1\Sc2ccccc2N1C,101
O=C(O)C1CCCCC1C(=O)Nc1cccc(C(F)(F)F)c1 (configuration not stated),92
CC(C)(C)c1cc(C(c2ccc(O)cc2)N2CCOCC2)cc(C(C)(C)C)c1O (configuration not stated),115
NC(Cc1ccccc1F)C(=O)O (configuration not stated),99
O=C(NCCCN1CCOCC1)c1ccccc1,100
SMILES,VACV E9 pol inh
COc1cc(C2(c3ccc(N)c(OC)c3)CCCCC2)ccc1N,90
Cc1cc(NS(=O)(=O)c2ccc(N=Cc3ccccc3O)cc2)no1,98
COc1ccccc1N1CCN(CCC(=O)Nc2ccc3c(c2)CCC3)CC1,100
CNC(=O)c1ccsc1NC(=O)c1cc2ccccc2cc1OC,97
Cc1ccc(N=C2N=C(N)c3ccccc32)cc1Cl,105
O=C(COc1ccccc1O)c1ccccc1,97
CNc1nc(N2CCc3ccccc32)ncc1F,56*
O=C(O)c1ccccc1SCC(=O)N1CCCC1,90
CC1CCCC(C)N1CCNc1nc2ccccc2c2nc(-c3ccccc3)nn12 (configuration not stated),59*
COC(=O)c1c(NC(=O)c2ccc(OC)cc2)sc2c1CCN(C)C2,92
Cc1[nH]c2ccccc2c1C(Nc1ccccn1)c1ccc(C(F)(F)F)cc1 (configuration not stated),99
O=S1(=O)CCC(NC(=S)S)C1 (configuration not stated),93
O=C(CCc1nc2cccnc2n1-c1ccccc1)NCC1CCCO1 (configuration not stated),109
COC(=O)c1ccc(N2C(=O)C3ON(c4ccccc4C)C(c4ccc(F)cc4)C3C2=O)cc1 (configuration not stated),100
Cc1cc(C)nc(NC(N)=NCc2ccccc2)n1,98
O=C1C(=Nc2ccc(Cl)cc2)c2ccccc2N1CN1CCc2ccccc2C1,101
COC(=O)c1sc2nc3c(c(-c4ccc(Cl)cc4)c2c1N)CCC3,101
Cn1c(C(=O)N2CCCC2)cc2c(=O)n3ccccc3nc21,100
O=C(O)c1ccc(CS(=O)(=O)c2ccccc2)o1,19*
CS(=O)(=O)NCC(O)Cn1c2ccccc2c2ccccc21 (configuration not stated),107
N#CC1=C2CCCCC2C(c2cccc(Br)c2)C(C#N)(C#N)C1=O (configuration not stated),99
O=C(Cn1c(=O)n2nc(-c3ccccc3)nc2c2ccccc21)c1ccc(Br)cc1,104
CCc1ccc(NC(=O)C(C)OC(=O)c2c(F)cccc2F)cc1 (configuration not stated),99
Cc1cc(N(C)Cc2ccccc2)nc2cc(O)ccc12,77*
O=C1CSC(=S)N1/N=C/c1cccnc1,102
SMILES,VACV E9 pol inh
N#Cc1nc(-c2ccccc2)oc1NCCN1CCCCC1,101
O=CN1CCN(CC(O)Cn2c3ccccc3c3ccccc32)CC1 (configuration not stated),100
O=C1CCC(c2ccccc2)CC1,66*
C=CCn1nnnc1SCc1cccc(CSc2nnnn2CC=C)c1,98
Nc1nccc(-c2ccc(Oc3ccc(Cl)cc3)cc2Cl)n1,76*
Cc1nn(-c2ccccc2)c(C)c1Sc1ccccc1,100
COc1ccc2nc(NC(=O)c3cccnc3)sc2c1,99
